# Test results reported in PubChem BioAssay.
# Values joined by “and” are separate entries in the source; they are usually repeats but may differ in a detail not shown here. Identical values can stand only once. Records with an inconclusive call do not appear. Active and inactive are the calls of the source. Unless noted, how the calls were made is not given here.
# Assays:
# [1] = kinase inhibitors against Plasmodium liver-stage infection, cell-based, known kinase inhibitor set, luminescence, hepatoma host viability (AID 624392); details: Plasmodium liver stage in hepatoma cells, luciferase luminescence, concentration not given here; liver cell % of control: measured here: host liver cell viability; parasite % of control: stronger effect = lower value;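 further: infected cells incubated roughly two days before readout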
# [2] = target: ATP-dependent translocase ABCB1 (Homo sapiens) (UniProt P08183); test: MDR1 (ABCB1) efflux transporter inhibition, cell-based (AID 377; in the data active means fluorescence slope change above about 50%); details: MDR1-expressing cells, fluorescent substrate accumulation slope; stronger effect = higher value; concentration not given here
# ATP-dependent translocase ABCB1 (Homo sapiens), sequence (P08183 whole entry, looked up): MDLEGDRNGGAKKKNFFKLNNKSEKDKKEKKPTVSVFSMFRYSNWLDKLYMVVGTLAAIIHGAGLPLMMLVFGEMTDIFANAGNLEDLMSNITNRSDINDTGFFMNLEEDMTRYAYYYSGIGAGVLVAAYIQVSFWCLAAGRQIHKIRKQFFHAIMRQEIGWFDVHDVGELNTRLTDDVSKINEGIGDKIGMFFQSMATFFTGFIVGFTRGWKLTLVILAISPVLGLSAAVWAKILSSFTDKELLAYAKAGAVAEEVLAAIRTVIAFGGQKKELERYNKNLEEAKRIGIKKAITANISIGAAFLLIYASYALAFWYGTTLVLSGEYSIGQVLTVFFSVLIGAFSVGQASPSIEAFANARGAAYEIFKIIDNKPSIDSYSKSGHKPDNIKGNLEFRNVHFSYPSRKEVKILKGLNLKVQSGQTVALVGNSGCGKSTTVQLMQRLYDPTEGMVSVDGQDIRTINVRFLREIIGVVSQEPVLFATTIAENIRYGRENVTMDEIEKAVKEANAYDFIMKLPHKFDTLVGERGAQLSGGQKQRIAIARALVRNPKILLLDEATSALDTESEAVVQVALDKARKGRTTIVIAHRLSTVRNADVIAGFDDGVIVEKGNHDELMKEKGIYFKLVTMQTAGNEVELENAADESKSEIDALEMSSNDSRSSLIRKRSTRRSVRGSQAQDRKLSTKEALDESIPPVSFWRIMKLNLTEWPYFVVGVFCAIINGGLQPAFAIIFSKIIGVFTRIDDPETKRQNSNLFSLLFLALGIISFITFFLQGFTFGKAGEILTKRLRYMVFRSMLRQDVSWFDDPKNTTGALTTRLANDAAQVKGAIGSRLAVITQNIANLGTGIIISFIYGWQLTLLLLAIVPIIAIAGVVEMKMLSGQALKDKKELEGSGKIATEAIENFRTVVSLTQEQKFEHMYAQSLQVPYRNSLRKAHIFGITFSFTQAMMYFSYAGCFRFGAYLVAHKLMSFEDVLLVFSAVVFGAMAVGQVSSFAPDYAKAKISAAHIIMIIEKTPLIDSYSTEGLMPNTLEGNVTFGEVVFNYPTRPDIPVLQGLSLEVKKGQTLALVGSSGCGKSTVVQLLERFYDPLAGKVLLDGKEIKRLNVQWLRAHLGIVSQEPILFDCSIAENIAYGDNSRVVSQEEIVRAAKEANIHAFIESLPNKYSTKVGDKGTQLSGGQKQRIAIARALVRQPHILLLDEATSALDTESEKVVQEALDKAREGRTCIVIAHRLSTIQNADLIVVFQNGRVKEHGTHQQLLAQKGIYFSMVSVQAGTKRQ
# [3] = hESC survival regulators, cell-based (AID 493140); details: human embryonic stem cell survival screen; stronger effect = higher value;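 further: cells exposed to compounds for four days before counting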
# [4] = inhibitors of Cryptococcus chitosan production, flow cytometry, Cibacron Brilliant Red staining (AID 1347148); details: Cryptococcus neoformans chitosan, stronger effect = lower value; at 10 µM unless noted;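 further: compound exposure lasted three days at 37 degrees C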
# [5] = target: Mitogen-activated protein kinase 7 (Homo sapiens) (UniProt Q13164); test: ERK5 transactivation activators in reporter cells, primary screen, cell-based, HTS (AID 1508626;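 active means luciferase signal above three times the same-plate solvent-only control wells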;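 further: luciferase driven by Gal4-ERK5 fusion binding five Gal4 sites before minimal TATA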); details: HeLa Gal4-ERK5 transactivation, 18 h, at 5 µM, stronger effect = higher value
# Mitogen-activated protein kinase 7 (Homo sapiens), sequence (Q13164 whole entry, looked up, the tested form may be a part): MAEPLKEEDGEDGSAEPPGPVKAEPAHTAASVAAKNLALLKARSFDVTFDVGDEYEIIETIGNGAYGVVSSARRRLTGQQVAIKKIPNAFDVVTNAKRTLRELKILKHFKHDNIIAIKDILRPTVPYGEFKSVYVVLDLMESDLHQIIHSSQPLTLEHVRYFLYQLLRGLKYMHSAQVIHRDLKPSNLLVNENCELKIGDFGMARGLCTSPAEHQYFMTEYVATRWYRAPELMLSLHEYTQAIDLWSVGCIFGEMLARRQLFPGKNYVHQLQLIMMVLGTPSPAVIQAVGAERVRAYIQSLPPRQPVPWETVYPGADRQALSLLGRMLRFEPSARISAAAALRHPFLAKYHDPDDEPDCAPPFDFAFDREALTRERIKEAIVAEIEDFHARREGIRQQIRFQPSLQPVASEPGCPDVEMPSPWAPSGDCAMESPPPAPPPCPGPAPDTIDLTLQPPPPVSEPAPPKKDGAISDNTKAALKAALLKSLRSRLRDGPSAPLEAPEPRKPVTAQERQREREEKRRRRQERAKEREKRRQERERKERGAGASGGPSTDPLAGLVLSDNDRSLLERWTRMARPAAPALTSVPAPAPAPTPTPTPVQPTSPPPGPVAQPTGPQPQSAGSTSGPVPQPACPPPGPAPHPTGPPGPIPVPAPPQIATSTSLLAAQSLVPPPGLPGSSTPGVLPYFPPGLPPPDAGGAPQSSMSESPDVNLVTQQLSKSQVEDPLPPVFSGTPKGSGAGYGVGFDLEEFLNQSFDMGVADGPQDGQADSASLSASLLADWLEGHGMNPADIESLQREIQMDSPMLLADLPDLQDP
# [6] = LFS_MB_2R medulloblastoma cell growth inhibition, synergistic combos for chromothripsis tumors, cisplatin combos (AID 1671457; in the data active means inhibition above about 80%;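 further: cells exposed to compound for four days before readout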); details: LFS_MB_2R medulloblastoma cells, stronger effect = higher value
# [7] = UWB1.289_BRCA1 ovarian cancer growth, cell-based, BGB or cisplatin combinations (AID 1671459; in the data active means inhibition above about 80%); details: UWB1.289 BRCA1 ovarian carcinoma, drug combinations, stronger effect = higher value
# [8] = human astrocyte viability loss, single and combined drugs, cytotoxicity control for chromothriptic childhood tumor combination screen, cell-based, BGB or cisplatin IC20 combos (AID 1671460; in the data active means inhibition above about 80%;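 further: cells exposed to compounds for 96 hours before viability readout; 0% = vehicle and 100% = killing control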); details: Human astrocytes, drug combinations, stronger effect = higher value
# [9] = measured here: combination with cisplatin, at 0.5 µM
# [10] = measured here: combination with cisplatin, at 5 µM
# [11] = BGB combination, concentration series, at 5 µM
# [12] = cisplatin combination, concentration series, at 5 µM
# [13] = measured here: combo with BGB IC20, at 0.5 µM
# [14] = measured here: combo with cisplatin IC20, at 0.5 µM
smiles,measurement,setting,value
C=CC(=O)Nc1cc2c(Nc3ccc(F)c(Cl)c3)ncnc2cc1OCCCN1CCOCC1,liver cell % of control,[1],85.5% and 77.3% and 90.4%
same,parasite % of control,[1],36.7% (inactive) and 39.4% (inactive) and 33.2% (inactive)
Clc1ccc(C(Cn2ccnc2)OCc2c(Cl)cccc2Cl)c(Cl)c1 (centres undefined),fluorescence slope change,[2],107% (active)
same,survival,[3],13.2 (inactive)
N=C(N)c1ccc2cc(OC(=O)c3ccc(N=C(N)N)cc3)ccc2c1,fold fluorescence,[4],12.2 [at 143.9 µM] (inactive)
CN1CCCN=C1/C=C/c1cccs1,survival,[3],25.8 (inactive)
Cc1ccc(Nc2nccc(N(C)c3ccc4c(C)n(C)nc4c3)n2)cc1S(N)(=O)=O,liver cell % of control,[1],87.8% and 92.8% and 108%
same,parasite % of control,[1],30.2% (inactive) and 10.9% (inactive) and 16.3% (inactive)
C[C@@H]1C[C@H]2[C@@H]3CCC4=CC(=O)C=C[C@]4(C)[C@@]3(Cl)[C@@H](O)C[C@]2(C)[C@@]1(OC(=O)c1ccco1)C(=O)CCl,fluorescence slope change,[2],21.4% (inactive)
same,survival,[3],4.67 (inactive)
C#Cc1cccc(Nc2ncnc3cc(OCCOC)c(OCCOC)cc23)c1,liver cell % of control,[1],94.7% and 95% and 97.1%
same,parasite % of control,[1],281% (inactive) and 87% (inactive) and 63.1% (inactive)
O=c1[nH]c(=O)n([C@H]2C[C@H](O)[C@@H](CO)O2)cc1C(F)(F)F,luciferase signal,[5],36 AU (inactive)
same,inhibition,[6]; at 0.5 µM,-13.5% (inactive)
same,inhibition,[6]; [9],-15.3%
same,inhibition,[6]; [10],-85.8%
same,inhibition,[7]; [11],3.66%
same,inhibition,[7]; at 0.5 µM,-12.4% (inactive)
same,inhibition,[7]; [12],9.54%
same,inhibition,[8]; at 0.5 µM,-1.16% (inactive)
same,inhibition,[8]; [13],5.49%
same,inhibition,[8]; [14],-19.9%
CCOC(=O)Nc1ccc(NCc2ccc(F)cc2)nc1N,inhibition,[6]; at 0.5 µM,-26.1% (inactive)
same,inhibition,[6]; [9],-30.1%
same,inhibition,[6]; [10],-38%
same,inhibition,[7]; [11],-6.96%
same,inhibition,[7]; at 0.5 µM,-1.39% (inactive)
same,inhibition,[7]; [12],8.03%
same,inhibition,[8]; at 0.5 µM,3.76% (inactive)
same,inhibition,[8]; [13],6.16%
same,inhibition,[8]; [14],13.9%
CC1=C(C)C(=O)C(CCCCC#CCCCC#CCO)=C(C)C1=O,fold fluorescence,[4],9.55 [at 153.2 µM] (inactive)
O=c1[nH]c(=O)n([C@H]2C[C@H](O)[C@@H](CO)O2)cc1Br,inhibition,[6]; at 0.5 µM,-21.2% (inactive)
same,inhibition,[6]; [9],-22.2%
same,inhibition,[6]; [10],-17.4%
same,inhibition,[7]; [11],35.6%
same,inhibition,[7]; at 0.5 µM,9.43% (inactive)
same,inhibition,[7]; [12],29%
same,inhibition,[8]; at 0.5 µM,11% (inactive)
same,inhibition,[8]; [13],6.3%
same,inhibition,[8]; [14],12.5%
CCCCCCCCCCCCCCC[C@H](O)[C@@H](N)CO,survival,[3],80 (inactive)
same,fold fluorescence,[4],7.01 (inactive)
C(=C\c1ccccc1)/CN1CCN(C(c2ccccc2)c2ccccc2)CC1,fluorescence slope change,[2],102% (active)
same,survival,[3],11.3 (inactive)
CC(=O)Oc1cc(C(F)(F)F)ccc1C(=O)O,survival,[3],9.25 (inactive)
OCCN1CCN(CC/C=C2/c3ccccc3Sc3ccc(C(F)(F)F)cc32)CC1,fluorescence slope change,[2],77.6% (active)
same,survival,[3],3.17 (inactive)
CC(=O)OCC(=O)[C@@]1(OC(C)=O)[C@@H](C)C[C@H]2[C@@H]3C[C@H](F)C4=CC(=O)C=C[C@]4(C)[C@@]3(F)[C@@H](O)C[C@@]21C,survival,[3],6.42 (inactive)
